# PMC7862700, “An all-to-all approach to the identification of sequence-specific readers for epigenetic DNA modifications on cytosine”
# Assays:
# Assay in all cases: DAPPL (digital affinity profiling via proximity ligation, sequencing); 10 mM Tris-HCl pH 7.5, 50 mM NaCl, 1 mM DTT, 4% glycerol, room temperature, 30 min; GST-TFs on glutathione beads, 16-mer random dsDNA library, 0.1% formaldehyde crosslink after washing; high values mean tight binding
# Conditions in all cases: protein: recombinant; tags: N-terminal GST; dsDNA, one strand shown
# ELK1 = molecular target: T1, ELK1 (Homo sapiens, UniProt P19419 1-428)
# T1 sequence: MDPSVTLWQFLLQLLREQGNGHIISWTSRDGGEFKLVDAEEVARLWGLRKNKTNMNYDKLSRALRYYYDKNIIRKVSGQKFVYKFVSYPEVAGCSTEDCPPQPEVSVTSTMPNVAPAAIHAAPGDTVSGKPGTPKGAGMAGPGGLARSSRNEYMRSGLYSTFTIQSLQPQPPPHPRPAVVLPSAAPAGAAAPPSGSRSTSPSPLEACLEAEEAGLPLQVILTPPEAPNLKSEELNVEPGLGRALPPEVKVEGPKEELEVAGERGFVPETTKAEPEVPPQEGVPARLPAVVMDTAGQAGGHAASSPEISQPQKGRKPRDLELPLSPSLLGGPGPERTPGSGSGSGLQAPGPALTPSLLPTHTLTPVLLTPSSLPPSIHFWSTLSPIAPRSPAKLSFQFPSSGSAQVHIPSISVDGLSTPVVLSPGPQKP
# How it was run: (§1)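 Yeast served to express human transcription factors as GST fusions, which were then captured on glutathione beads and labelled with DNA barcodes. Pooled with a tag-only sample, they were incubated with 200 nmole of a 16-mer random double-stranded DNA library for 30 min at room temperature in Tris/NaCl/DTT/glycerol buffer, washed, crosslinked with 0.1% formaldehyde, ligated by proximity, amplified by PCR and sequenced. Dividing each hexamer's read frequency for a factor by its frequency for the tag-only sample gives the binding signal.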
# GABPA = molecular target: T2, GABPA (Homo sapiens, UniProt Q06546 1-454)
# T2 sequence: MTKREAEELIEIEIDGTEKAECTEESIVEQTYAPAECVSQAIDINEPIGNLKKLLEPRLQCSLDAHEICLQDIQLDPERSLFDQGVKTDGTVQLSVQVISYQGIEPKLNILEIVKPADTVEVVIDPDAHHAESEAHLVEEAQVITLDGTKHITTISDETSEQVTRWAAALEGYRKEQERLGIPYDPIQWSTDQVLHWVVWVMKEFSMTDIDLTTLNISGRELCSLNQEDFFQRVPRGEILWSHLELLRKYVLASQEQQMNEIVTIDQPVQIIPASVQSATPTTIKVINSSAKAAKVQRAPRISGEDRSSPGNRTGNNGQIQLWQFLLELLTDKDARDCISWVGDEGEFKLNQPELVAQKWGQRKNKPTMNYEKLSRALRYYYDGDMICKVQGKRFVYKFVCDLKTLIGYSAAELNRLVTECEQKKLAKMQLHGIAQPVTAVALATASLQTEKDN
# How it was run: as §1
# ERG = molecular target: T3, ERG (Homo sapiens, UniProt P11308 1-479)
# T3 sequence: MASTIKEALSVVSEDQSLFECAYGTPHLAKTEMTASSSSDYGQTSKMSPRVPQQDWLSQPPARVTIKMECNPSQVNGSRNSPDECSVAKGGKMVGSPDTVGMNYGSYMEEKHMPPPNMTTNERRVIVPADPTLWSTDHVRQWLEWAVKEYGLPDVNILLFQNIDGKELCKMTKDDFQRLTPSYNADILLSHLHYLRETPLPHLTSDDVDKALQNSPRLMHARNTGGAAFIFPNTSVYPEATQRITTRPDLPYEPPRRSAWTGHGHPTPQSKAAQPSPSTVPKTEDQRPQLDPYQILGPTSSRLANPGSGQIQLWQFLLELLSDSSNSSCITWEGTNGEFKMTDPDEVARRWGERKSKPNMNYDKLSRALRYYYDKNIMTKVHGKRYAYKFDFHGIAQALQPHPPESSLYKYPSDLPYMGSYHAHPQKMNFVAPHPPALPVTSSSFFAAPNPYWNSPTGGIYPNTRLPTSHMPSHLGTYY
# How it was run: as §1
# ELF1 = ELF1 (Homo sapiens, UniProt P32519 1-619)
# How it was run: as §1
# EHF = molecular target: T4, EHF (Homo sapiens, UniProt Q9NZC4 1-300)
# T4 sequence: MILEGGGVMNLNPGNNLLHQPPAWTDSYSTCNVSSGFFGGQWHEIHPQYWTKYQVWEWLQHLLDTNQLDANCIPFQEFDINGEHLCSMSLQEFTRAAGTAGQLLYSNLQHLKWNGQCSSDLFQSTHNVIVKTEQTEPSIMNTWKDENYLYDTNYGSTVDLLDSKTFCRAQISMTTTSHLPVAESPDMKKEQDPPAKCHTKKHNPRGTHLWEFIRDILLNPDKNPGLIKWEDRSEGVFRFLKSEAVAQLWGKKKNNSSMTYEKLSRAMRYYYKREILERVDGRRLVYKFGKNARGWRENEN
# How it was run: as §1
# SPIB = SPIB (Homo sapiens, UniProt Q01892 1-262)
# How it was run: as §1
# FEV = molecular target: T5, FEV (Homo sapiens, UniProt Q99581 1-238)
# T5 sequence: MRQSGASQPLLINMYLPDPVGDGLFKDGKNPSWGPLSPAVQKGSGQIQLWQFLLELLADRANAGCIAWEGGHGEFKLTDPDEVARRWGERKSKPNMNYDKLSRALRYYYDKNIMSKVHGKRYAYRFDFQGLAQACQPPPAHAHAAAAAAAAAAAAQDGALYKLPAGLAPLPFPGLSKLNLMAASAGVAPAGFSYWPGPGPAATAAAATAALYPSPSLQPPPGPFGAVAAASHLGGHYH
# How it was run: as §1
# ETV5 = ETV5 (Homo sapiens, UniProt P41161 1-510)
# How it was run: as §1
# ELF4 = ELF4 (Homo sapiens, UniProt Q99607 1-663)
# How it was run: as §1
# ELK4 = molecular target: T6, ELK4 (Homo sapiens, UniProt P28324-2 1-405)
# T6 sequence: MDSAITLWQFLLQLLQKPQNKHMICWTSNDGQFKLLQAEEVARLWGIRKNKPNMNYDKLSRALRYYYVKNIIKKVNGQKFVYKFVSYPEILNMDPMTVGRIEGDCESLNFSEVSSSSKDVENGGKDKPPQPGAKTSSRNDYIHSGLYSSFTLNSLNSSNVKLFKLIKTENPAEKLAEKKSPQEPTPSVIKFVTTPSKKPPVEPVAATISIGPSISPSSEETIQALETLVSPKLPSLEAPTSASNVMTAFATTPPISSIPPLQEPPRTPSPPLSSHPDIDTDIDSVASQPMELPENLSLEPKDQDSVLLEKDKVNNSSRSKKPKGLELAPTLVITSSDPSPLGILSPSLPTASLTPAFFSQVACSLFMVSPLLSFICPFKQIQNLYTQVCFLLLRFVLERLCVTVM
# How it was run: as §1
# ELF3 = molecular target: T7, ELF3 (Homo sapiens, UniProt P78545 1-371)
# T7 sequence: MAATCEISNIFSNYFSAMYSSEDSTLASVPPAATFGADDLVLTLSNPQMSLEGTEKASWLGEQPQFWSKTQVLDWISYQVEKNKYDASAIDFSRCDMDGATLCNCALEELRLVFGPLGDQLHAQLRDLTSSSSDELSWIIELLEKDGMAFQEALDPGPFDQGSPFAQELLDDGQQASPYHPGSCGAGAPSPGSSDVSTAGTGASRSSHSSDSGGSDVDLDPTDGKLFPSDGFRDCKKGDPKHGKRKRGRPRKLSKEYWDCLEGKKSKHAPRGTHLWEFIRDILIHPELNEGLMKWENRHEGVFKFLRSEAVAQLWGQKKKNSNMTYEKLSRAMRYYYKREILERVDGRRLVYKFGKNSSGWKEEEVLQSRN
# How it was run: as §1
# ETV1 = ETV1 (Homo sapiens, UniProt P50549 1-477)
# How it was run: as §1
# ERF = molecular target: T8, ERF (Homo sapiens, UniProt P50548 1-548)
# T8 sequence: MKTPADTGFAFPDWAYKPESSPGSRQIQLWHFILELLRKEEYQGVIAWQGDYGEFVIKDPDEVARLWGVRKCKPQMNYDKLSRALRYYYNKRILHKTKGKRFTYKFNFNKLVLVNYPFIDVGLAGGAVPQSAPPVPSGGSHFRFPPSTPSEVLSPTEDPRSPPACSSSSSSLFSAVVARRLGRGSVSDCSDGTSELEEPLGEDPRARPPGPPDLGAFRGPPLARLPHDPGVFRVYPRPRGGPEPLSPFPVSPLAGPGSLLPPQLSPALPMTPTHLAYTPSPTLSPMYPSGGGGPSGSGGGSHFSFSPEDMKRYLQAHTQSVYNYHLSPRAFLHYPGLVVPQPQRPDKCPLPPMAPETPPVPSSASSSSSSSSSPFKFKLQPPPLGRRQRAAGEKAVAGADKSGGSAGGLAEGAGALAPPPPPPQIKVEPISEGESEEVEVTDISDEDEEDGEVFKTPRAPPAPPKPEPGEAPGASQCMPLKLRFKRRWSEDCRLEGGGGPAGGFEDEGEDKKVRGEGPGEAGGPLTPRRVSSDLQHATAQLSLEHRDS
# How it was run: as §1
# ETV3L = molecular target: T9, ETV3L (Homo sapiens, UniProt Q6ZN32 1-361)
# T9 sequence: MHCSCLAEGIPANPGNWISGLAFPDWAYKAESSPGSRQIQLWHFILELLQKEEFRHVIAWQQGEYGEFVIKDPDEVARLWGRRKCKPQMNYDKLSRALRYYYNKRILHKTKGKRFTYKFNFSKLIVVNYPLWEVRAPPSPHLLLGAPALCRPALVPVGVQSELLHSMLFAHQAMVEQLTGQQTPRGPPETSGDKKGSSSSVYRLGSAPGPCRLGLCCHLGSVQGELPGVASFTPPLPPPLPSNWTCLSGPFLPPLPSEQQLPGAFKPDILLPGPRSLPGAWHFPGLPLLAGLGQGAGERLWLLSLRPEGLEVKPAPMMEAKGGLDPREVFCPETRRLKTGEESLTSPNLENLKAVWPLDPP
# How it was run: as §1
# ETS2 = molecular target: T10, ETS2 (Homo sapiens, UniProt P15036 1-469)
# T10 sequence: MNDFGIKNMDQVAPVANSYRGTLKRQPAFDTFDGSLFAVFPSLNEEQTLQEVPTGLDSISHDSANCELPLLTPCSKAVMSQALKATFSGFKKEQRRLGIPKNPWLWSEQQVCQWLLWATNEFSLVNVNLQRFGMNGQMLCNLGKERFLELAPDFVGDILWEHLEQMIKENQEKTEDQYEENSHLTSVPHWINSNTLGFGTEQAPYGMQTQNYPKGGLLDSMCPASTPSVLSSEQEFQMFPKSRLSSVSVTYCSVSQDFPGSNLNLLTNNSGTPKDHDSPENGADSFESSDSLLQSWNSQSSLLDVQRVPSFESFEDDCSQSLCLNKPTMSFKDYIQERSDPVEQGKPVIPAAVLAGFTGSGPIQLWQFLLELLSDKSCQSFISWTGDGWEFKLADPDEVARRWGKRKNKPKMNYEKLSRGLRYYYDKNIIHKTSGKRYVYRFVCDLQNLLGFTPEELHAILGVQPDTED
# How it was run: as §1
# SPDEF = molecular target: T11, SPDEF (Homo sapiens, UniProt O95238 1-335)
# T11 sequence: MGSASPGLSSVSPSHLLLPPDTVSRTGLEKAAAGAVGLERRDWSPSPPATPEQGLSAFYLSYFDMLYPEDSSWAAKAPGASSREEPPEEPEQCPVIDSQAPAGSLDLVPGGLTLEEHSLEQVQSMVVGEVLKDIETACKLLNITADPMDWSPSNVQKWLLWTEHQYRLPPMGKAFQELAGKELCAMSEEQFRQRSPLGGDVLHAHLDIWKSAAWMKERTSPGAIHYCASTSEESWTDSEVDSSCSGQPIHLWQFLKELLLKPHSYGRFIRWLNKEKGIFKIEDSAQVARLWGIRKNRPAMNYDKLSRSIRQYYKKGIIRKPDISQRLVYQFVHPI
# How it was run: as §1
# ETV7 = molecular target: T12, ETV7 (Homo sapiens, UniProt Q9Y603 1-341)
# T12 sequence: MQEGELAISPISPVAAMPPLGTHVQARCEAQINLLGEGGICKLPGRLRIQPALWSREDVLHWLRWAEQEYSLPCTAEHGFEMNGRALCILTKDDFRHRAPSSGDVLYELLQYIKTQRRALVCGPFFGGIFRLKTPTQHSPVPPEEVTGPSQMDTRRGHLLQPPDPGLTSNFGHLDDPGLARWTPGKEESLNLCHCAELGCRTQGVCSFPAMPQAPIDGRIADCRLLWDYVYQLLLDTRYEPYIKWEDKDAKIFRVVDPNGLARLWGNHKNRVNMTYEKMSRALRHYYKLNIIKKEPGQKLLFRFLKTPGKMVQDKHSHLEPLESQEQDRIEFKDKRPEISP
# How it was run: as §1
# ETV3 = molecular target: T13, ETV3 (Homo sapiens, UniProt P41162-2 1-143)
# T13 sequence: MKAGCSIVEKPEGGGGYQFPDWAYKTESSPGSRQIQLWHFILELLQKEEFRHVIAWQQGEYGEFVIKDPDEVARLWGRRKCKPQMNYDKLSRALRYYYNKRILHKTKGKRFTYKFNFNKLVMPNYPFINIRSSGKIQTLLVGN
# How it was run: as §1
# ETV6 = ETV6 (Homo sapiens, UniProt P41212 1-452)
# How it was run: as §1
# Chain of ELF1 (P32519 whole entry): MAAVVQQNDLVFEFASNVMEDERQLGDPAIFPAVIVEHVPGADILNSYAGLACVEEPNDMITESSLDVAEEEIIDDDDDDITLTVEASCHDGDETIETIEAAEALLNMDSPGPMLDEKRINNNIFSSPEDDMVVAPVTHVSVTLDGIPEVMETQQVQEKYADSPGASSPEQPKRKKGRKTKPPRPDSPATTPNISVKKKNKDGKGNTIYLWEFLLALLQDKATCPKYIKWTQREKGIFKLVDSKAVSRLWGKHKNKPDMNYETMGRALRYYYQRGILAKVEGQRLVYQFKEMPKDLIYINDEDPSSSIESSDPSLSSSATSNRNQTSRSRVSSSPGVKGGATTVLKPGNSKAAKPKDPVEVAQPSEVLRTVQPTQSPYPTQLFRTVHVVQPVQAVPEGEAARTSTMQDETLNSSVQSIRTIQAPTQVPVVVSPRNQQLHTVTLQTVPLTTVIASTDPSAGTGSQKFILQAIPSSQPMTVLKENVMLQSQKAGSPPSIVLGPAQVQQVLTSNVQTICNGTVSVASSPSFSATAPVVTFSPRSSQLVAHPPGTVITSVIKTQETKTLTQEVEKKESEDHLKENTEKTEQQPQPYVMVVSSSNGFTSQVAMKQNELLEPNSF
# Chain of ETV1 (P50549 whole entry): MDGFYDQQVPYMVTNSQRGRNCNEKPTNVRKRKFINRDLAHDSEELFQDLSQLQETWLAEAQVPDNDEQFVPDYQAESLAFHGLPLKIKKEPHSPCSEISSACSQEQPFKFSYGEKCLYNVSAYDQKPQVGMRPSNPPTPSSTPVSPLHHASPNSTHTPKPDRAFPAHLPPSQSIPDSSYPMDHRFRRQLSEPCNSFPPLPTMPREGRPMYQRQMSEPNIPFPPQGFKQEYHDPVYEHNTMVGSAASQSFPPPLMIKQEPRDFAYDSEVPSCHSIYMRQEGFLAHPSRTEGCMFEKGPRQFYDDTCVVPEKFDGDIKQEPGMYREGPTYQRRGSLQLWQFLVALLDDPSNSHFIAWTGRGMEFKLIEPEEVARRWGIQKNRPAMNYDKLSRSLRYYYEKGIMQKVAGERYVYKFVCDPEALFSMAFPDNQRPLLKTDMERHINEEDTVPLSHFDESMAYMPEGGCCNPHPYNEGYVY
# Chain of ELF4 (Q99607 whole entry): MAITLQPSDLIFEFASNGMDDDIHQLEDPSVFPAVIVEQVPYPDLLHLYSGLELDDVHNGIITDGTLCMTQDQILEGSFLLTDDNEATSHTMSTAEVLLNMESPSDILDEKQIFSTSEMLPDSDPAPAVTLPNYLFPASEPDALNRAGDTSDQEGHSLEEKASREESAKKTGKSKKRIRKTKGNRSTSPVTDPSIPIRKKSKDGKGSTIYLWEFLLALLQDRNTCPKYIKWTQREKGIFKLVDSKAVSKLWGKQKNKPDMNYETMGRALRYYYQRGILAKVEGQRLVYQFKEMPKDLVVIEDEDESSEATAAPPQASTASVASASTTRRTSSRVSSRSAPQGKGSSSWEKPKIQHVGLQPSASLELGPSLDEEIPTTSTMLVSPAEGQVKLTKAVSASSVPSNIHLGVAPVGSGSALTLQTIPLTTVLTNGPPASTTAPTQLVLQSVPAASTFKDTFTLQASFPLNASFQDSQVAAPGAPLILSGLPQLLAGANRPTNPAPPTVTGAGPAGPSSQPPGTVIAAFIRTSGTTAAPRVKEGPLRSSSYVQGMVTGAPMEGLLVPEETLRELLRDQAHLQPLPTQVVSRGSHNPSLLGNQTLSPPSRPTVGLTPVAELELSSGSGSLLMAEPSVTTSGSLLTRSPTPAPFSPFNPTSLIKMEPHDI
# Chain of ETV6 (P41212 whole entry): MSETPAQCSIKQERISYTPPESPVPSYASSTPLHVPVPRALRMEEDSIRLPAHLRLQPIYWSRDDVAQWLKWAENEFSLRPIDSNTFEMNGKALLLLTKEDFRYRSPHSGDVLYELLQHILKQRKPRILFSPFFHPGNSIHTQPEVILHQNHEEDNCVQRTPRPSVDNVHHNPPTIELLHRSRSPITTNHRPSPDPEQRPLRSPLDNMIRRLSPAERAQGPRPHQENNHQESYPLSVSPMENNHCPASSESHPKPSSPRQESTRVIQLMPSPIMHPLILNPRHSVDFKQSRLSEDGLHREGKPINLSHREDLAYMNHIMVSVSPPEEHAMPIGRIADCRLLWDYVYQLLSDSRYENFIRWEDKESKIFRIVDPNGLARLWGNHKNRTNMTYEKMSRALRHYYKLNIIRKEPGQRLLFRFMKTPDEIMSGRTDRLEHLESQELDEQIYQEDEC
# Chain of SPIB (Q01892 whole entry): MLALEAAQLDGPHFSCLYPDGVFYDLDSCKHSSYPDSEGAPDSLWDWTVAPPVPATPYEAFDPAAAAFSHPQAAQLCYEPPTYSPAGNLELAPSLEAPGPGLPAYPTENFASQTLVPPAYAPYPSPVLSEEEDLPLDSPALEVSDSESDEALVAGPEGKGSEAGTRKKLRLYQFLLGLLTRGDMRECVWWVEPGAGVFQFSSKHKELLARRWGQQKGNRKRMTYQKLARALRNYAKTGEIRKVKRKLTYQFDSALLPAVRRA
# Chain of ETV5 (P41161 whole entry): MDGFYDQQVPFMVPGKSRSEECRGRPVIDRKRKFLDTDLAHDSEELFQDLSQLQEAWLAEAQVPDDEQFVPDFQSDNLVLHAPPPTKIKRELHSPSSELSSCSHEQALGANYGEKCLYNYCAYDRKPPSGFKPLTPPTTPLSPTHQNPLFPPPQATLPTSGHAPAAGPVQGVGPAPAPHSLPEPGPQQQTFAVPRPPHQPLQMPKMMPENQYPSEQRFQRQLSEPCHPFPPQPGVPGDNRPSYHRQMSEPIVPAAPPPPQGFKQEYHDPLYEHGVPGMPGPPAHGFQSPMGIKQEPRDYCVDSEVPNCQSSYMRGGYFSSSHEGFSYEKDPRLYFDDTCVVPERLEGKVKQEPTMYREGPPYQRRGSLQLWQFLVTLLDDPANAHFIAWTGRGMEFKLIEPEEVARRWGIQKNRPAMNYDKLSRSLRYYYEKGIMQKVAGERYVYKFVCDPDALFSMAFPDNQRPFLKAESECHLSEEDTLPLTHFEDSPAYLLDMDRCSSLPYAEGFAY
sequence,measurement,setting,value
GTTGTT,binding signal,ELK1,"1.12 fold enrichment (6-mer frequency, TF over GST control)"
same,binding signal,GABPA,"1.04 fold enrichment (6-mer frequency, TF over GST control)"
same,binding signal,ERG,"1.02 fold enrichment (6-mer frequency, TF over GST control)"
same,binding signal,ELF1,"1.09 fold enrichment (6-mer frequency, TF over GST control)"
same,binding signal,EHF,"1.12 fold enrichment (6-mer frequency, TF over GST control)"
same,binding signal,SPIB,"1.22 fold enrichment (6-mer frequency, TF over GST control)"
same,binding signal,FEV,"1.1 fold enrichment (6-mer frequency, TF over GST control)"
same,binding signal,ETV5,"1.02 fold enrichment (6-mer frequency, TF over GST control)"
same,binding signal,ELF4,"1.04 fold enrichment (6-mer frequency, TF over GST control)"
same,binding signal,ELK4,"1.33 fold enrichment (6-mer frequency, TF over GST control)"
same,binding signal,ELF3,"1.13 fold enrichment (6-mer frequency, TF over GST control)"
same,binding signal,ETV1,"1.14 fold enrichment (6-mer frequency, TF over GST control)"
same,binding signal,ERF,"1.06 fold enrichment (6-mer frequency, TF over GST control)"
same,binding signal,ETV3L,"1.14 fold enrichment (6-mer frequency, TF over GST control)"
same,binding signal,ETS2,"1.06 fold enrichment (6-mer frequency, TF over GST control)"
same,binding signal,SPDEF,"1.12 fold enrichment (6-mer frequency, TF over GST control)"
same,binding signal,ETV7,"1.25 fold enrichment (6-mer frequency, TF over GST control)"
same,binding signal,ETV3,"1.11 fold enrichment (6-mer frequency, TF over GST control)"
same,binding signal,ETV6,"1.09 fold enrichment (6-mer frequency, TF over GST control)"
